# From PubChem BioAssay
# Calls of active or inactive are those of the source. Unless noted, the rule behind the calls is not given here.
# Key:
# [1] = resazurin metabolic signal in HepG2 cells – cell-based, resazurin fluorescence, 24 h, PK04 Diversity Set, profiling panel (AID 1172); settings: HepG2 viability, higher = more signal; note: test concentration not given here
# [2] = budding yeast growth changes without added modifier – OD600, strain BY4716, 24 h, basal condition, primary screen (AID 1173); settings: S. cerevisiae BY4716 growth, OD600, 24 h; higher = more signal, called active from +8 up or from −8 down
# [3] = viability profiling in MM1S myeloma cells – cell-based, resazurin fluorescence, basal, 24 h, PK04 Diversity Set, profiling panel (AID 1174); settings: higher = more signal, called active from +8 up or from −8 down;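 note: MM1S multiple myeloma cell line; test concentration not given here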
# [4] = target: Dihydroorotate dehydrogenase (quinone), mitochondrial (Plasmodium falciparum (isolate 3D7)) (UniProt Q08210); assay: inhibition of P. falciparum DHODH – biochemical, C-terminal His tag, absorbance 600 nm, primary screen (AID 1175); settings: PfDHODH enzyme, DCIP absorbance 600 nm; higher = more signal, called active from +8 up or from −8 down;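 note: recombinant parasite enzyme with a five histidine tag at its C terminus; test concentration not given here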
# [5] = inhibition of PAO1 biofilm formation – strain PAO1, LB-PBS medium, absorbance 600 nm, primary screen (AID 1176); note: test concentration not given here; settings: P. aeruginosa PAO1 growth/biofilm, A600, 12 h; higher = more signal
# [6] = growth modulation of vineyard yeast isolate – strain RM11-1a, OD600, basal, 24 h, primary screen (AID 1177);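 note: cultures grown under basal conditions with no added stressor; test concentration not given here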; settings: S. cerevisiae RM11-1a growth, OD600, 24 h; higher = more signal, called active from +8 up or from −8 down
# [7] = growth of efflux-deficient E. coli DRC39 – strain DRC39, OD650, 24 h, E. coli filamentation inducers, primary screen (AID 1178);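 note: growth measured as culture turbidity by optical density at 650 nm; test concentration not given here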; settings: E. coli DRC39 acrAB, higher = more signal, called active from +8 up or from −8 down
# [8] = growth of efflux-deficient E. coli DRC39 – strain DRC39, OD650, 48 h, E. coli filamentation inducers, primary screen (AID 1179);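 note: screen aims at cell division blockers that make cells filament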; settings: E. coli DRC39 delta-acrAB growth, higher = more signal, called active from +8 up or from −8 down
# [9] = viability profiling in RPMI8226 myeloma cells – cell-based, resazurin fluorescence, basal, 24 h, PK04 Diversity Set, profiling panel (AID 1180); settings: higher = more signal;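 note: RPMI8826 multiple myeloma cell line at 5000 cells per well; test concentration not given here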
# [10] = target: E3 ubiquitin-protein ligase XIAP (Homo sapiens) (UniProt P98170); assay: small molecules binding XIAP protein – biophysical, small-molecule microarray, fluorescence 635 nm, primary screen (AID 1181); settings: higher = more signal;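 note: score merges 667 nm emission and signal to noise over triplicate slides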
# Sequence of E3 ubiquitin-protein ligase XIAP (Homo sapiens) (P98170 whole entry, looked up): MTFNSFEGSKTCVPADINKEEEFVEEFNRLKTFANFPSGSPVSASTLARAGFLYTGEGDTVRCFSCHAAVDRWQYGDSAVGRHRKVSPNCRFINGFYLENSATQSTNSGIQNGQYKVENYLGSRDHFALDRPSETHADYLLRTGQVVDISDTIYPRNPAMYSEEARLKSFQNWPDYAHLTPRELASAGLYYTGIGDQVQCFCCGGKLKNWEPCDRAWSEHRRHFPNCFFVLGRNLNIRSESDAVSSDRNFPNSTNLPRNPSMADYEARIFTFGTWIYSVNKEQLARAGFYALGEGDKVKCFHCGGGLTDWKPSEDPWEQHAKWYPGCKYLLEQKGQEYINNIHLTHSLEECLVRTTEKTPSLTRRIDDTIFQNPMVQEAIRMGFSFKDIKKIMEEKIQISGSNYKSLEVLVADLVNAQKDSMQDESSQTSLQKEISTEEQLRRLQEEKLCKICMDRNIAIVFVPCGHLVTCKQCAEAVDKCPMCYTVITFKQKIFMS
# Sequence of Dihydroorotate dehydrogenase (quinone), mitochondrial (Plasmodium falciparum (isolate 3D7)) (Q08210 whole entry, looked up): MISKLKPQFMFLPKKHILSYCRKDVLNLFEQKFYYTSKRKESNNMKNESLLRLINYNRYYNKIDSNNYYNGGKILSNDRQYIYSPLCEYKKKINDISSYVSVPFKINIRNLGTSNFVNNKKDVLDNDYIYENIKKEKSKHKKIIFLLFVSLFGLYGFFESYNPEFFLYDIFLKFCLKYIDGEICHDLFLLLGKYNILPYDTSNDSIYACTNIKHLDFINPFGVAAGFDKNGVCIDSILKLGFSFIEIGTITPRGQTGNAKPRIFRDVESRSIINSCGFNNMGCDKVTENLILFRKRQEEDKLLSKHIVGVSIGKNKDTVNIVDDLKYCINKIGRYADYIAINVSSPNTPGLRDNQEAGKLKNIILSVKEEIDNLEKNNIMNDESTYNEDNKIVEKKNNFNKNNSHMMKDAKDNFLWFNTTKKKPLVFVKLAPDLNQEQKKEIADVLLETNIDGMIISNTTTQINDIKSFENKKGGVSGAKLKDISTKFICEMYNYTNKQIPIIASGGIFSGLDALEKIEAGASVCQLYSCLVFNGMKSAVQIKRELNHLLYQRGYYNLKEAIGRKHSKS
Structure (SMILES),z-score [1],z-score [2],z-score [3],composite z-score [4],z-score [5],z-score [6],z-score [7],z-score [8],z-score [9],composite z-score [10]
COC(=O)C(CC#Cc1ccc2c(c1)[C@]1(C(=O)N2)[C@H](c2ccc(OCCO)cc2)N2[C@H](c3ccccc3)[C@H](c3ccccc3)OC(=O)[C@H]2[C@@H]1C(=O)N1CCN(c2ncccn2)CC1)C(=O)OC,-0.175,1.96 (inactive),-0.382 (inactive),-6.39 (inactive),3.09 (inactive),1.79 (inactive),0.452 (inactive),0.152 (inactive),-2.63,0.0651
CCOC(=O)C1=C[C@@H](C(C)(C)C)N(S(=O)(=O)c2ccc(C)cc2)[C@H]1c1cccc(Cl)c1,-0.594,2.15 (inactive),-1.66 (inactive),1.08 (inactive),0.16 (inactive),2.81 (inactive),-0.326 (inactive),-0.104 (inactive),-3.41,-0.0994
CC(C)C[C@@H]1NC(=O)[C@H]2C[C@@H](C(=O)NCCCCCN)[C@@H](c3cccc(OCCO)c3)N2C1=O,-0.604,-0.122 (inactive),-0.178 (inactive),-1.36 (inactive),-0.0491 (inactive),-2.46 (inactive),1.06 (inactive),1.61 (inactive),0.138,-0.198
CCOC(=O)C[C@H]1[C@H](OC(=O)c2ccccc2-c2ccccc2)[C@@H](NC(=O)c2ccccc2)c2cc(OCCCO)ccc2N1C(=O)c1ccccc1,-0.632,0.474 (inactive),-0.287 (inactive),0.374 (inactive),-0.0582 (inactive),0.383 (inactive),-0.536 (inactive),-0.508 (inactive),-0.0741,0.0871
CS(=O)(=O)CCOC(=O)C1=CC(CCCO)=CC(C2CC2)N(Cc2cccc(OC(F)(F)F)c2)C=C1C(=O)OCCS(C)(=O)=O (stereo not given),0.0407,-2.55 (inactive),0.0932 (inactive),-0.0527 (inactive),0.342 (inactive),0.416 (inactive),0.9 (inactive),0.241 (inactive),0.329,0.0363
CC1CC/C=C\[C@H]2OC34C=CCN(C(C)(C)C)C(=O)[C@H]3N(C(CO)C(C)C)C(=O)[C@@H]4C2C(=O)O1 (stereo not given in full),-0.49,-0.154 (inactive),-0.34 (inactive),-6.62 (inactive),0.0251 (inactive),-0.472 (inactive),0.361 (inactive),0.338 (inactive),-0.375,0.0357
C[C@@H]1ON(c2ccc(I)cc2)[C@H](c2ccc(OC(=O)OC(C)(C)C)cc2)[C@H]1C(=O)N1C(=O)OC[C@H]1Cc1ccccc1,1.14,-1.24 (inactive),1.6 (inactive),-0.571 (inactive),0.294 (inactive),0.61 (inactive),1.81 (inactive),1.2 (inactive),1.87,-0.0448
C=CCC(OC(C)=O)[C@@H]1[C@@H](N(Cc2ccc(-c3ccccc3)cc2)C(=O)c2ccc(C)cc2)c2cc(OCCCO)ccc2N1C(=O)Cc1ccc2ccccc2c1 (stereo not given in full),1.03,-0.516 (inactive),1.38 (inactive),-1 (inactive),0.219 (inactive),-1.72 (inactive),1.64 (inactive),1.93 (inactive),1.22,-0.02
CN1C(=O)[C@@H]2[C@@H](CC(COc3ccccc3)=C([C@H](O)CCc3ccccc3)[C@@H]2CO)C1=O,0.358,-3.31 (inactive),0.0223 (inactive),-0.171 (inactive),-0.104 (inactive),-0.136 (inactive),2.19 (inactive),1.17 (inactive),0.685,0.0178
C=C[C@@H](OC)[C@H](OC(=O)Nc1ccc(OC)cc1)c1ccc(OC)c(O)c1,0.358,-1.19 (inactive),-0.143 (inactive),-0.0589 (inactive),0.295 (inactive),0.445 (inactive),0.724 (inactive),0.367 (inactive),0.185,0.431
CN1C=C(C(=O)OCCS(C)(=O)=O)C(C(=O)OCCS(C)(=O)=O)=CC(c2ccc(CO)cc2)=CC1c1cccs1 (stereo not given),0.0449,-3.66 (inactive),-0.727 (inactive),-0.927 (inactive),-0.566 (inactive),-0.363 (inactive),0.0198 (inactive),-0.0834 (inactive),0.0779,0.246
